Assay results from PubChem BioAssay (Tox21).
Inconclusive results are not listed. Entries that show only a call come without a potency. The source made the active and inactive calls. Unless noted, the call rests on the fitted dose curve; in most records, active means well fitted curve in the direction sought with a large enough effect in the repeat runs; inconclusive means weak or mixed curves; inactive means no such curve, though single readings can be large; an effect the other way counts as inactive or inconclusive.

Legend:
[1] = qHTS assay to test for compound auto fluorescence at 535 nm (green) in HEK293 cells (AID 720680)
[2] = qHTS assay to test for compound auto fluorescence at 460 nm (blue) in HEK293 cell free culture (AID 720681)
Procedure, shortened: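 Test compounds were pinned into cell-free culture medium (DMEM with 10% FBS) and fluorescence was read directly at Ex/Em 405/460 nm. Signals were expressed as fluorescence equivalents of triamterene, with DMSO vehicle as control.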

[3] = qHTS assay to test for compound auto fluorescence at 535 nm (green) in HEK293 cell free culture (AID 720682)
Procedure, shortened: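 Green-label autofluorescence (485 nm excitation, 535 nm emission) measured on compound added to cell-free culture medium (DMEM, 10% FBS). Output is expressed relative to fluorescein.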

[4] = qHTS assay to test for compound auto fluorescence at 590 nm (red) in HEK293 cell free culture (AID 720683)
Procedure, shortened: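 Tox21 10K library compounds were pinned into cell-free DMEM with 10% FBS and fluorescence was read at excitation 540 nm. Activity is expressed as Rose Bengal sodium equivalency.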

[5] = qHTS assay to test for compound auto fluorescence at 590 nm (red) in HepG2 cell free culture (AID 720684)
Procedure, shortened: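 Readout: intrinsic compound fluorescence at 590 nm emission after 540 nm excitation, scaled to Rose Bengal sodium. Matrix was cell-free MEM with 10% FBS; DMSO vehicle wells served as control.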

[6] = qHTS assay to test for compound auto fluorescence at 460 nm (blue) in HepG2 cell free culture (AID 720685)
Procedure, shortened: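 Cell-free plates of MEM plus 10% FBS received 23 nL compound or DMSO vehicle; blue-channel (405/460 nm) intensity scored against triamterene as reference fluorophore.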

[7] = qHTS assay to test for compound auto fluorescence at 535 nm (green) in HepG2 cell free culture (AID 720686)
[8] = qHTS assay to test for compound auto fluorescence at 460 nm (blue) in HepG2 cells (AID 720687)
Procedure, shortened: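 Cells (2,000/well in MEM with 10% FBS) attached overnight at 37 C, then were exposed to compound or DMSO for 1 hr at 37 C, 5% CO2. Fluorescence read at Ex/Em 405/460 nm, expressed as triamterene-equivalent signal.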

[9] = target: Glucocorticoid receptor (Homo sapiens) (UniProt P04150); assay: qHTS assay to identify small molecule agonists of the glucocorticoid receptor (GR) signaling pathway (AID 720691; active means well fitted activation curve with a large enough effect in the signal ratio in the repeat runs, not every such curve was filed as active; the % refers to the signal ratio)
Procedure, shortened: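 Cells: GR-bla HeLa, endogenous GR with stably integrated GRE-beta-lactamase reporter. Treatment 18 h, 37 C, compounds delivered in DMSO. Detection via LiveBLAzer B/G FRET substrate, 2 h RT, fluorescence intensity.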

[10] = target: Glucocorticoid receptor (Homo sapiens) (UniProt P04150); assay: qHTS assay to identify small molecule antagonists of the glucocorticoid receptor (GR) signaling pathway (AID 720692; active means well fitted inhibition curve with a large enough effect in the signal ratio in the repeat runs, not every such curve was filed as active; the % refers to the signal ratio)
Procedure, shortened: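 Quantitative HTS in antagonist format: HeLa cells expressing endogenous GR and a stably integrated GRE-bla reporter, stimulated with 5 nM dexamethasone (final) alongside test compounds for 18 h.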

[11] = qHTS assay to identify small molecule antagonists of the glucocorticoid receptor (GR) signaling pathway - cell viability counter screen (AID 720693); further: nearly all actives have a fitted effect of over 55% in size
[12] = qHTS assay for identifying genotoxic compounds that show differential cytotoxicity against isogenic chicken DT40 cell lines with known DNA damage response pathways - Rev3 mutant cell line (AID 743014); further: nearly all actives have a fitted effect of over 55% in size; further: potency means the concentration at half of the fitted maximal effect
[13] = qHTS assay to identify small molecule antagonists of the androgen receptor (AR) signaling pathway - cell viability counter screen (AID 743033; further: nearly all actives have a fitted effect of over 45% in size)
[14] = qHTS assay to identify small molecule antagonists of the androgen receptor (AR) signaling pathway using the MDA cell line - cell viability counter screen (AID 743041; further: nearly all actives have a fitted effect of over 45% in size)
Procedure, shortened: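 qHTS viability read-out; MDA-kb2 AR-luc; R1881-stimulated; 16 h exposure at 37C, 0% CO2; CellTiter-Fluor, 30 min; fluorescence intensity.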

[15] = qHTS assay for identifying genotoxic compounds that show differential cytotoxicity against isogenic chicken DT40 cell lines with known DNA damage response pathways - wild type cell line (AID 743012); further: nearly all actives have a fitted effect of over 60% in size; further: potency means the concentration at half of the fitted maximal effect
Procedure, shortened: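 Luminescent ATP viability signal (CellTiter-Glo, 30 min RT) recorded after wild type DT40 cells were incubated with compounds for 40 h at 37 C/5% CO2.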

[16] = qHTS assay for identifying genotoxic compounds that show differential cytotoxicity against isogenic chicken DT40 cell lines with known DNA damage response pathways - Rad54/Ku70 mutant cell line (AID 743015); further: nearly all actives have a fitted effect of over 60% in size; further: potency means the concentration at half of the fitted maximal effect
[17] = target: Androgen receptor (Homo sapiens) (UniProt P10275); assay: qHTS assay to identify small molecule agonists of the androgen receptor (AR) signaling pathway (AID 743036; active means well fitted activation curve with a large enough effect in the signal ratio in the repeat runs, with a control signal flat, not every such curve was filed as active; the % refers to the signal ratio)
Procedure, shortened: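 AR-UAS-bla HEK293 cells, plated 4 h before dosing, were treated with compound for 16 h at 37C. beta-Lactamase reporter read after 2 h with LiveBLAzer B/G FRET substrate at room temperature.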

[18] = target: Androgen receptor (Homo sapiens) (UniProt P10275); assay: qHTS assay to identify small molecule agonists of the androgen receptor (AR) signaling pathway using the MDA cell line (AID 743040; further: nearly all actives have a fitted effect of over 20% in size)
Procedure, shortened: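 Agonist activity is measured as luciferase luminescence in human MDA-kb2 cells whose MMTV reporter responds to both AR and GR. Compounds in DMSO incubate 16 h at 37C, 0% CO2, and ONE-Glo is read after 30 min.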

[19] = target: Androgen receptor (Homo sapiens) (UniProt P10275); assay: qHTS assay to identify small molecule antagonists of the androgen receptor (AR) signaling pathway using the MDA cell line (AID 743042; further: nearly all actives have a fitted effect of over 55% in size)
Procedure, shortened: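 MDA-kb2 cells (human breast carcinoma, stably carrying an MMTV-luciferase reporter responsive to AR and GR) were plated at 3,000 cells/well and preincubated 5 hr at 37C, then given compound plus R1881 agonist for 16 h. ONE-Glo luminescence was read.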

[20] = target: Androgen receptor (Homo sapiens) (UniProt P10275); assay: qHTS assay to identify small molecule antagonists of the androgen receptor (AR) signaling pathway (AID 743035; active means well fitted inhibition curve with a large enough effect in the signal ratio in the repeat runs, not every such curve was filed as active; the % refers to the signal ratio)
Procedure, shortened: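 Quantitative HTS of the Tox21 10K library used HEK293 AR-UAS-bla cells stimulated with R1881 alongside compound for 16 h at 37C, followed by beta-lactamase FRET detection (LiveBLAzer B/G, 2 h, RT).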

Chain of Androgen receptor (Homo sapiens) (P10275 whole entry, looked up): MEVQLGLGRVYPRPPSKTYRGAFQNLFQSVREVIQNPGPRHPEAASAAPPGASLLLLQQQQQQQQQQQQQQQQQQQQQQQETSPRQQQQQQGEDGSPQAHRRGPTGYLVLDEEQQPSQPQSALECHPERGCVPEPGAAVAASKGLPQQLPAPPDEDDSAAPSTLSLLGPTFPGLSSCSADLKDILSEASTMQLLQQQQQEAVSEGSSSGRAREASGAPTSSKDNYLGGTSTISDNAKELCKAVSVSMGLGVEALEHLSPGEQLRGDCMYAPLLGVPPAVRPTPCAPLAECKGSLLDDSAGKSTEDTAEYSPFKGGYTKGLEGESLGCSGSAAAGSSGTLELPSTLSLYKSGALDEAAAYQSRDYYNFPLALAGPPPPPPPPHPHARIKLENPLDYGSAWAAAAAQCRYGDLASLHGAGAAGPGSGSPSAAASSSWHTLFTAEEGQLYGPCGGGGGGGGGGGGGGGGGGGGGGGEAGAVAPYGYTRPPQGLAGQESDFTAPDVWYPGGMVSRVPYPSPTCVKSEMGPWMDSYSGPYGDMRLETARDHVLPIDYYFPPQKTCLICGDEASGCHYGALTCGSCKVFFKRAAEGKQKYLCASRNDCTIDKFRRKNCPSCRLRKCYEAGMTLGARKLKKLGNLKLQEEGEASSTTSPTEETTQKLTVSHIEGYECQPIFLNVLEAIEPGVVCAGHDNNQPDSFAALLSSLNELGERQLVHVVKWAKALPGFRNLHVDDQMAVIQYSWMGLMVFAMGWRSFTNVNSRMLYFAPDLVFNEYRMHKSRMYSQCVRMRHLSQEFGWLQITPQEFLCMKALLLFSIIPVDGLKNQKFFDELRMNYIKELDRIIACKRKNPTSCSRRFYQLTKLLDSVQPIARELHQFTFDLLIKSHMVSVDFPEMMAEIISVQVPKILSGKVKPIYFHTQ
Chain of Glucocorticoid receptor (Homo sapiens) (P04150 whole entry, looked up): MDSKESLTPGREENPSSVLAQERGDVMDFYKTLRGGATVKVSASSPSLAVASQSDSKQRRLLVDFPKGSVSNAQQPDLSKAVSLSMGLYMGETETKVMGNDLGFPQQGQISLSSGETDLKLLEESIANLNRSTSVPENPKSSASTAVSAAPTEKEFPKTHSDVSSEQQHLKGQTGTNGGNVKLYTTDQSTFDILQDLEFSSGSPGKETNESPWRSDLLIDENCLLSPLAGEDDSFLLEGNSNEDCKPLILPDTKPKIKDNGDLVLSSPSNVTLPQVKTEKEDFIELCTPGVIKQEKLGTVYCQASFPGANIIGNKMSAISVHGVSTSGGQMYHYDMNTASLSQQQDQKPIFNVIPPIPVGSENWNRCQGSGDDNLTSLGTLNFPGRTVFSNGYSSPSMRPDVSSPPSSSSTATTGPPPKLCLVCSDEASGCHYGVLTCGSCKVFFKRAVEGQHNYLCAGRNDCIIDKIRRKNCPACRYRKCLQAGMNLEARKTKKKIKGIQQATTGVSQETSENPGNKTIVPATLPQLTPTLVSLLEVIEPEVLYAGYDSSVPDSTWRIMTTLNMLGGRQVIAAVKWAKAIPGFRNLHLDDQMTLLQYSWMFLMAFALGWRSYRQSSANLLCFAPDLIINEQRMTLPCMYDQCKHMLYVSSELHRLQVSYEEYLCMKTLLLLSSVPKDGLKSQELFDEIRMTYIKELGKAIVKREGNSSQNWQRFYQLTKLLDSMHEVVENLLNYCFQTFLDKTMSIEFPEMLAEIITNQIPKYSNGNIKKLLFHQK

SMILES | outcome [1] | Potency [2] | outcome [3] | outcome [4] | outcome [5] | outcome [6] | outcome [7] | outcome [8] | Potency [9] | Potency [10] | Potency [11] | Potency [12] | Potency [13] | Potency [14] | Potency [15] | Potency [16] | outcome [17] | outcome [18] | Potency [19] | Potency [20]
O=C(OCCCCCOC(=O)c1ccccc1)c1ccccc1 | inactive | inactive | inactive | inactive | inactive | inactive | inactive | inactive | inactive | inactive | inactive | 61.1 µM (active) | inactive | inactive | – | – | – | – | – | –
CC(CCl)OC(C)CCl (configuration not stated) | inactive | inactive | inactive | inactive | inactive | inactive | inactive | inactive | inactive | inactive | inactive | – | inactive | inactive | inactive | inactive | – | – | – | –
CCC(=O)O[C@@H]1C[C@H]2CC[C@]1(C)C2(C)C | inactive | inactive | inactive | inactive | inactive | inactive | inactive | inactive | inactive | inactive | inactive | inactive | inactive | inactive | inactive | inactive | – | – | – | –
Nc1cccc2c(=O)[nH][nH]c(=O)c12 | inactive | inactive | inactive | inactive | inactive | inactive | inactive | inactive | inactive | inactive | inactive | inactive | inactive | inactive | inactive | inactive | – | – | – | –
CCC(CC)C(=O)O | inactive | inactive | inactive | inactive | inactive | inactive | inactive | inactive | inactive | inactive | inactive | inactive | inactive | inactive | – | inactive | – | – | – | –
CCCCCCCCCCCCCCCCC(=O)O | inactive | inactive | inactive | inactive | inactive | inactive | inactive | inactive | inactive | inactive | inactive | inactive | inactive | inactive | inactive | inactive | inactive | inactive | inactive | –
S=c1[nH][nH]c(=S)s1 | inactive | inactive | inactive | inactive | inactive | inactive | inactive | inactive | inactive | inactive | inactive | inactive | – | inactive | – | – | – | – | – | –
O=C(O)c1cc(C(=O)O)c(C(=O)O)cc1C(=O)O | inactive | inactive | inactive | inactive | inactive | inactive | inactive | inactive | inactive | inactive | inactive | inactive | inactive | inactive | – | inactive | inactive | inactive | inactive | inactive
C/C(=C(\CCO)SS/C(CCO)=C(\C)N(C=O)Cc1cnc(C)nc1N)N(C=O)Cc1cnc(C)nc1N | inactive | inactive | inactive | inactive | inactive | inactive | inactive | inactive | inactive | inactive | inactive | – | inactive | inactive | – | inactive | – | – | – | –
COc1ccc(CN(CCN(C)C)c2ncccn2)cc1 | inactive | inactive | inactive | inactive | inactive | inactive | inactive | inactive | inactive | inactive | inactive | inactive | inactive | inactive | inactive | inactive | – | – | – | –
CCCCCCOC(=O)c1ccccc1 | inactive | inactive | inactive | inactive | inactive | inactive | inactive | inactive | inactive | inactive | inactive | 61.1 µM (active) | – | – | 68.6 µM (active) | 61.1 µM (active) | – | – | – | –
CCCC1CCOC(C)S1 (configuration not stated) | inactive | inactive | inactive | inactive | inactive | inactive | inactive | inactive | inactive | inactive | inactive | – | inactive | inactive | inactive | inactive | inactive | inactive | inactive | inactive
CCCC1CCCC(=O)O1 (configuration not stated) | inactive | inactive | inactive | inactive | inactive | inactive | inactive | inactive | inactive | inactive | inactive | inactive | inactive | – | inactive | inactive | – | – | – | –
CC1=C(C)C(=O)C(C(CCCCCC(=O)O)c2ccccc2)=C(C)C1=O (configuration not stated) | inactive | inactive | inactive | inactive | inactive | inactive | inactive | inactive | inactive | inactive | inactive | – | inactive | inactive | inactive | inactive | – | – | – | –
CC(C)CCCCCCCOC(=O)c1ccc(C(=O)OCCCCCCCC(C)C)c(C(=O)OCCCCCCCC(C)C)c1 | inactive | inactive | inactive | inactive | inactive | inactive | inactive | inactive | inactive | inactive | inactive | inactive | inactive | inactive | inactive | inactive | – | – | – | –
O=C(Cl)c1cc(Cl)cc(Cl)c1 | inactive | inactive | inactive | inactive | inactive | inactive | inactive | inactive | inactive | inactive | inactive | inactive | inactive | inactive | inactive | inactive | – | – | – | –
